KLK7 zymogen act – proKLK7 zymogen activators, primary screen, biochemical, fluorescence intensity | Kallikrein-7 (Homo sapiens), P49862 | hit rate 0.9% among 370,000 | activation, % at 7 µM | purified proKLK7, EDANS-DABCYL substrate fluorescence; 100% is mature enzyme control, 0% vehicle;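 active means activation above the mean of all tested compounds plus 3 SD, computed per campaign excluding outliers beyond control limits, cut at about 13% in these data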
DSG3 Ab inh – inhibitors of pemphigus antibody binding to DSG3, primary screen, biochemical, bead-based, flow cytometry, scFv-GFP. Desmoglein-3 (Homo sapiens), P32926. DSG3-coupled beads, scFv-anti-DSG3-GFP binding; hits give low values. binding (percent of control), % at 10 µM. hit rate 0.48% among 310,000. AID 588358, 2011;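 active means binding more than 3 SD below its plate's average and above zero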;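 further: hits lower antibody fragment binding to DSG3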
rCAG binder – binders of r(CAG) RNA repeats, primary screen, biochemical, fluorescence; AID 651821, 2012; hit rate 1.3% among 370,000; r(CAG) RNA repeat, TO-PRO-1 dye displacement fluorescence; inhibition, % at 3 µM;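 active means inhibition above the plate cutoff, the mean of all test compounds on that plate plus 3 SD, cut at about 35% in these data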;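 further: 0% = DMSO alone and 100% = 100 µM mitoxantrone as full dye displacement; higher means more dye released from RNA so lower well fluorescence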
ADAM10 inh – human ADAM10 inhibitors, primary screen, biochemical, QFRET, HTS | Disintegrin and metalloproteinase domain-containing protein 10 (Homo sapiens), O14672 | recombinant ADAM10, EDANS/DABCYL FRET peptide cleavage, 3 h | inhibition, % at 7 µM | hit rate 0.62% among 370,000 | AID 720582, 2013;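 active means inhibition above a per-campaign cutoff equal to the mean of compounds falling between control-based bounds plus 3 SD, cut at about 20% in these data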;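 further: 0% = DMSO wells while the 100% control is not disclosed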
ADAM17 inh – ADAM17 inhibitors, primary screen, biochemical, QFRET; recombinant ADAM17, EDANS/DABCYL FRET peptide cleavage; hit rate 0.83% among 370,000; Disintegrin and metalloproteinase domain-containing protein 17 (Homo sapiens), P78536; AID 720648, 2013; inhibition, % at 6.95 µM;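 active means inhibition above the mean of compounds lying between control limits plus 3 SD, set per campaign, cut at about 8.5% in these data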;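 further: 0% = DMSO-only wells as the low control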
MPTP inh – mitochondrial permeability transition pore inhibitors, primary screen, biochemical, isolated mouse mitochondria, absorbance. AID 602449, 2012. inhibition, % at 10 µM. Ca2+ swelling absorbance, 30 min. hit rate 1.4% among 360,000;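 active means inhibition of 50% or more, scaled per plate between neutral and stimulator controls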;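 further: 0% = DMSO wells given calcium and 100% = 1 mM EGTA wells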
ADAM10 confirm – human ADAM10 inhibitors, confirmation, biochemical, QFRET, triplicate; shares compounds with ADAM10 inh; ADAM10 QFRET peptide cleavage, EDANS fluorescence; inhibition, % at 6.95 µM; hit rate 1% among 2,100; AID 743208, 2013;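 active means inhibition above about 20% chosen separately for each screening run, limit read from the data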;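 further: 0% = DMSO wells and 100% = marimastat wells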
ADAM17 ctr – ADAM17 inhibitors, counter-screen for ADAM10 exosite inhibitor project, biochemical, QFRET, high throughput. hit rate 0.5% among 2,100. ADAM17 QFRET peptide cleavage, EDANS fluorescence. inhibition, % at 6.95 µM. shares compounds with ADAM10 inh;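 active means mean triplicate inhibition above the solvent-only control wells' mean plus 3 SD, cut at about 12% in these data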;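 further: 0% = DMSO wells and 100% = marimastat wells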
ADAM10 counter – ADAM10 inhibitors, counter-screen for ADAM17 exosite inhibitor project, biochemical, FRET, human ADAM10; AID 743256, 2014; hit rate 47% among 2,900; recombinant ADAM10, EDANS/DABCYL FRET peptide cleavage, 3 h; inhibition, % at 6.95 µM; shares compounds with ADAM17 inh;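 active means mean inhibition over the triplicate runs exceeds the activity threshold set in the earlier primary screen, cut at about 20% in these data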;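 further: 0% = DMSO wells and 100% = marimastat wells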
ADAM17 confirm – ADAM17 inhibitors, hit retest, confirmation, biochemical, QFRET peptide cleavage | shares compounds with ADAM17 inh | inhibition, % at 6.95 µM | recombinant ADAM17, EDANS/DABCYL QFRET peptide cleavage | AID 743257, 2014 | hit rate 65% among 2,900;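 active means mean inhibition across replicates above the hit cutoff set in the primary screen, cut at about 8.5% in these data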;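 further: 0% = DMSO wells and 100% = marimastat wells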
The depositor's hits bear a star; . = no result shown; ! = not active in a repeat. Only some compounds are listed: those with a hit (about 4.7% of all), similar ones and a draw of the others.

SMILES	KLK7 zymogen act	DSG3 Ab inh	rCAG binder	ADAM10 inh	ADAM17 inh	MPTP inh	ADAM10 confirm	ADAM17 ctr	ADAM10 counter	ADAM17 confirm
C=CCN(C(=O)c1ccc2c(c1)nnn2C)c1ccccc1	0	98	-3	0	1	-2	.	.	.	.
CN(C(=O)[C@@H](Cc1ccccc1)NC(=O)[C@H]1O[C@@H](n2cnc3c(=O)[nH]c(N)nc32)[C@H](O)[C@@H]1O)C1CCCCC1	0	.	8	-10	-5	.	.	.	.	.
CSCCC(NS(=O)(=O)c1ccc(Cl)cc1)C(=O)OCC(=O)c1c(C)[nH]c2ccccc12 (stereo not given)	-1	113	6	20	9.7*	6	.	.	29*	17*
Nc1cc(Cl)ccc1Oc1ccc2ccccc2c1	0	99	4	29*	17*	3	9	3	12	12*
C=CC[C@H](CC(=O)N(CCO)Cc1ccccc1)C(=O)N[C@@H](COC(=O)[C@@H](CC=C)CC(=O)OC(C)(C)C)Cc1c[nH]c2ccccc12	1	104	-2	37*	21*	1	3	1	29*	15*
CN(C)c1ccc(C(CNS(=O)(=O)c2ccc(F)c(F)c2)c2c[nH]c3ccccc23)cc1 (stereo not given)	-1	117	13	40*	14*	6	13	4	55*	31*
O=c1c(Cc2ccc(Cl)cc2)c(O)ccn1Cc1cccc(Cl)c1	0	95	4	3	-2	2	.	.	.	.
CC1Cc2ccccc2N1C(=O)c1cc2c(=O)n3ccccc3nc2n1C (stereo not given)	2	.	-4	-31	-9	0	.	.	.	.
CC(Sc1nnnn1C)C(=O)Nc1ncc(Cl)cc1Cl (stereo not given)	0	101	2	-9	-1	0	.	.	.	.
C=CCC[C@H](Cc1ccc(F)cc1)C(=O)OC[C@@H](Cc1c[nH]c2ccccc12)NC(=O)[C@@H](CC=C)CC(=O)N[C@@H](CO)Cc1ccccc1	1	94	7	22*	11*	1	9	2	8	7
Cc1ccc(-n2c(Cc3cccs3)nnc2SCC(=O)Nc2cccc3ccccc23)cc1	1	.	7	26*	11*	.	8	2	16	8
CCCCNC(=O)C1(C)CCN1C(=O)c1cc2ccccc2s1 (stereo not given)	0	.	1	8	4	0	.	.	.	.
O=S1(=O)N[C@H](Cc2ccccc2)COc2cc(Br)ccc21	0	.	5	-11	0	.	.	.	.	.
Cc1ccccc1CS(=O)(=O)CCC(=O)NCCCN1CCN(c2ccccc2F)CC1	-1	108	3	2	-3	0	.	.	.	.
CCC(NC(=O)CN1CCN(c2cccc(OC)c2)CC1)c1ccccc1 (stereo not given)	0	.	-1	-8	-3	.	.	.	.	.

Screening results deposited in PubChem BioAssay by several laboratories.
